Pf Dd2 inh = inhibitors of Plasmodium falciparum Dd2 growth; Potency, µM (series often up to 28.9 µM), inactives show at the top dose activity, negative = inhibition, hits mostly inhibitors; P. falciparum Dd2 growth, SYBR Green, 72 h; 120,000 tested, 4.3% active; active means well fitted inhibition curve with a large enough effect;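 further: plate controls were DMSO vehicle for no effect and reference drug for full effect; nearly all actives have a fitted effect of over 65% in size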
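Infected erythrocytes (Dd2, 0.3% parasitemia, 2.5% hematocrit final) are added to compound in RPMI-1640/Albumax II medium, grown 72 h at 37C in low oxygen, then lysed with saponin/Triton-X containing SYBR Green and read by fluorescence.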
Starred values were filed as active, the others as inactive; [ ] = dose if it differs, or a comment. The sample as a whole holds a higher share of hits than the screen did. Potency means the concentration at half of the fitted maximal effect.

What do the screens show for `CCN1CCN(Cc2nc3cc(NC(=O)c4cccc([N+](=O)[O-])c4)ccc3n2CC)CC1`?
Pf Dd2 inh: 7.9µM*

How did COc1ccc(OC)c(S(=O)(=O)N2CCCOCCNC(=O)[C@@H]3CCCC[C@@H]32)c1 do in these assays?
Pf Dd2 inh: -11%

How did O=C(c1ccc(Cl)cc1)N1CCC(n2cc(-c3nc(-c4ccccc4)no3)nn2)C1 (configuration not stated) do in these assays?
Pf Dd2 inh: -17%

What do the screens show for `N=c1n(CCN2CCCCC2)c2ccccc2n1CC(O)COc1ccc(Cl)cc1Cl` (configuration not stated)?
Pf Dd2 inh: 1µM*

Results for COc1ccc(Cl)cc1NC(=O)Cn1c(N2CCN(c3ccccc3)CC2)nc(C)cc1=O ?
Pf Dd2 inh: 7.9µM*

Results for COc1ccc(CNC(=O)COc2ccc(NC(=O)C3CC3)cn2)cc1 ?
Pf Dd2 inh: -9%

Results for COc1ccccc1CCC(=O)N1CC[C@@H]2CN(S(C)(=O)=O)[C@@H]2C1 ?
Pf Dd2 inh: 8%

What do the screens show for `O=C([C@@H]1C[C@H](F)CN1C(=O)c1ccc(C(F)(F)F)cc1)N1CCCCC1`?
Pf Dd2 inh: inactive

How did O=C(CC1N=C2c3ccccc3N=C(SCC(=O)Nc3ccccc3F)N2C1=O)NCc1cccs1 (configuration not stated) do in these assays?
Pf Dd2 inh: 4µM*

How did CN1CCCCCCN(C(=O)NC2CCCCC2)[C@H]2CCC[C@H]2C1=O do in these assays?
Pf Dd2 inh: inactive

Results for CC1(C(=O)Nc2cccc(Cl)c2)CCCCC(=O)N1 (configuration not stated) ?
Pf Dd2 inh: -14%

How did COC1C(=O)N(C2CCN(S(=O)(=O)c3c(C)noc3C)CC2)C12CCOCC2 (configuration not stated) do in these assays?
Pf Dd2 inh: -2%

Results for COc1ccc(Nc2ccc3nnc(-c4ccc(C)cn4)n3n2)cc1 ?
Pf Dd2 inh: -11%[44.1 µM]

What do the screens show for `CCCN1C(=O)c2[nH]nc(-c3cccc(OC)c3)c2C1c1ccccn1` (configuration not stated)?
Pf Dd2 inh: -5%

What do the screens show for `CN1CC(=O)N(C2CCCC2)Cc2c(NC3CC3)ncnc21`?
Pf Dd2 inh: -7%

What do the screens show for `O=C1CCC2(CCN(c3nc4ccccc4s3)CC2)CN1Cc1cccnc1`?
Pf Dd2 inh: -23%

Results for CCc1noc(-c2cn(C3CCN(C(=O)c4ccc(C)c(C)c4)CC3)nn2)n1 ?
Pf Dd2 inh: inactive

Results for CCc1ccccc1Nc1sc(C(=O)c2ccccc2)c(N)c1S(=O)(=O)c1ccccc1 ?
Pf Dd2 inh: 11µM*

How did CCC(C)NC(=O)C1COC2(CCN(C(=O)c3ccc(F)cc3)CC2)N1C(=O)c1cccc(OC)c1 (configuration not stated) do in these assays?
Pf Dd2 inh: inactive

Results for CN(CC1CCOCC1)C(=O)Nc1cc(F)ccc1F ?
Pf Dd2 inh: -24%

Results for O=C(Nc1ccccc1)O[C@@H]1CO[C@H]2[C@@H]1OC[C@@H]2n1nnnc1Sc1ccccc1 ?
Pf Dd2 inh: -37%[44.1 µM]

What do the screens show for `COCCN1C(=O)c2ccccc2C(C(=O)NCCCc2ccccc2)C12CCCC2` (configuration not stated)?
Pf Dd2 inh: 11µM*

How did O=C(CN1C(=O)NC(c2ccc(Cl)cc2)C2=C1COC2=O)Nc1ccc(Br)cc1F (configuration not stated) do in these assays?
Pf Dd2 inh: -23%

Results for CC(C)(C)N1CC(c2nc(-c3ccc4nc[nH]c4c3)no2)CC1=O (configuration not stated) ?
Pf Dd2 inh: -11%

How did CN(Cc1ccccc1C(F)(F)F)Cc1cccc2ccccc12 do in these assays?
Pf Dd2 inh: inactive

How did COc1ccc(S(=O)(=O)N2C[C@@H]3C[C@H](C2)c2c(NC(=O)c4cncnc4)ccc(=O)n2C3)cc1 do in these assays?
Pf Dd2 inh: -9%

How did Cc1cc(CN2CCC3(CC2)CCN(C(=O)c2ccccn2)CC3CO)on1 (configuration not stated) do in these assays?
Pf Dd2 inh: -10%

Results for O=C(Cc1ccccc1)Nc1sc2c(c1C(=O)Nc1cccc(Cl)c1)CCCCC2 ?
Pf Dd2 inh: inactive

What do the screens show for `O=C(NCC1Cn2cccc2C(=O)N1Cc1ccccc1)c1cc(F)ccc1F` (configuration not stated)?
Pf Dd2 inh: inactive

Results for CCOc1ccccc1C1C(C(=O)Nc2ccccc2OC)=C(C)Nc2nc3ccccc3n21 (configuration not stated) ?
Pf Dd2 inh: -19%

Results for COc1ccc(-c2nc(C3CC(=O)N(c4ccc(C)cc4)C3)no2)c(OC)n1 (configuration not stated) ?
Pf Dd2 inh: 74%

How did Cc1n[nH]c(C)c1CCC(=O)Nc1ccc2c(c1)C(=O)N1CCC[C@H]1C(=O)N2 do in these assays?
Pf Dd2 inh: 3%

What do the screens show for `O=C([C@H]1C[C@H](Oc2cccnc2)CN1S(=O)(=O)c1ccc(F)cc1)N1CCOCC1`?
Pf Dd2 inh: -16%

What do the screens show for `Cn1ncc2c(C(=O)NCC3CC3)cc(-c3cccnc3)nc21`?
Pf Dd2 inh: 13µM*

How did O=[S+]([O-])(c1cccc(C(F)(F)F)c1)N1CC(Oc2ccc3c(c2)OCO3)C1 do in these assays?
Pf Dd2 inh: 16%

Source: PubChem
